Results filed as inconclusive are left out. Activity calls are given as the source filed them. Unless noted, the call rests on the fitted dose curve.
What was measured:
[1] = molecular target: Peroxisome proliferator-activated receptor delta (Homo sapiens) (UniProt Q03181); assay: qHTS assay to identify small molecule agonists of the peroxisome proliferator-activated receptor delta (PPARd) signaling pathway (AID 743212)
How it was run: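 GeneBLAzer UAS-bla HEK293H cells carrying a PPARδ construct were exposed to compounds at 37 °C. Beta-lactamase activity was read by FRET fluorescence after 2 h at room temperature with LiveBLAzer B/G substrate.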

[2] = qHTS assay to identify small molecule antagonists of the peroxisome proliferator-activated receptor delta (PPARd) signaling pathway - cell viability counter screen (AID 743213; active means well fitted curve in the direction sought with a large enough effect in the repeat runs; an effect the other way counts as inactive or inconclusive; further: nearly all actives have a fitted effect of over 50% in size)
How it was run: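 Agonist-stimulated (L165041, 300 nM final) HEK293H PPARd UAS-bla cells are exposed to compounds for 17 h at 37 C, and ATP-based luminescence (CellTiter-Glo) from the same wells reports cytotoxicity.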

[3] = qHTS assay to identify small molecule agonists of the farnesoid-X-receptor (FXR) signaling pathway - cell viability counter screen (AID 743218; active means well fitted curve in the direction sought with a large enough effect in the repeat runs; an effect the other way counts as inactive or inconclusive; further: nearly all actives have a fitted effect of over 45% in size)
How it was run: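 FXR-UAS-bla HEK 293T cells, plated 5 h at 37 C, were exposed to compounds for 16 h at 37 C. CellTiter-Glo was then added to the same wells as the bla readout; luminescence read after 30 min at room temperature.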

[4] = qHTS assay to identify small molecule antagonists of the farnesoid-X-receptor (FXR) signaling pathway - cell viability counter screen (AID 743221; active means well fitted cell-killing curve with a large enough effect in the repeat runs, not every such curve was filed as active; further: nearly all actives have a fitted effect of over 50% in size)
How it was run: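 Cytotoxicity is taken from ATP luminescence (CellTiter-Glo, 30 min, room temperature) in FXR-bla HEK 293T cells previously incubated 16 h at 37 C with compound and chenodeoxycholic acid at 50 uM final.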

[5] = qHTS assay to identify small molecule agonists of the vitamin D receptor (VDR) signaling pathway - cell viability counter screen (AID 743224; active means well fitted curve in the direction sought with a large enough effect in the repeat runs; an effect the other way counts as inactive or inconclusive; further: series mostly up to about 63 µM; nearly all actives have a fitted effect of over 50% in size)
How it was run: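 VDR-bla cells were preincubated 4 h at 37C/5% CO2, then exposed to compounds for 16 h. After the 2 h room-temperature bla FRET read, CellTiter-Glo was added to the same wells and luminescence read after 30 min.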

[6] = qHTS assay to identify small molecule antagonists of the vitamin D receptor (VDR) signaling pathway - cell viability counter screen (AID 743225; active means well fitted curve in the direction sought with a large enough effect in the repeat runs; an effect the other way counts as inactive or inconclusive; further: nearly all actives have a fitted effect of over 50% in size)
How it was run: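 Same-well multiplex: following 16 h treatment of HEK 293T cells carrying a UAS-driven beta-lactamase reporter with compound and agonist (3 nM final), and a 2 h FRET substrate step, CellTiter-Glo was added and luminescence read after 30 min.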

[7] = qHTS assay to identify small molecule agonists of the NFkB signaling pathway (AID 1159509; active means well fitted curve in the direction sought with a large enough effect in the signal ratio in the repeat runs, not every such curve was filed as active; the % refers to the signal ratio; further: series mostly up to about 61 µM)
How it was run: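 NFkB-bla ME-180 cells carry a beta-lactamase reporter under an NF-kB response element. They were plated overnight, then exposed to compounds for 5 h at 37 C. Read-out is LiveBLAzer FRET after 1.5 hr at room temperature (405 nm excitation; 460/530 nm emission).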

[8] = qHTS assay to identify small molecule agonists of the NFkB signaling pathway - cell viability counter screen (AID 1159515); further: series mostly up to about 61 µM; nearly all actives have a fitted effect of over 55% in size
How it was run: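 NFkB-bla ME-180 cells, 2,000/well, were plated overnight at 37 C, 5% CO2, then exposed to compounds in DMSO for 5 hr. After the bla FRET read, CellTiter-Glo was added to the same wells; luminescence was read after 30 min at room temperature.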

[9] = qHTS assay to identify small molecule agonists of the endoplasmic reticulum stress response signaling pathway (AID 1159516; active means well fitted activation curve with a large enough effect in the signal ratio in the repeat runs, not every such curve was filed as active; the % refers to the signal ratio)
How it was run: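 CellSensor ESRE-bla HeLa cells, carrying a beta-lactamase reporter driven by the ER stress response element, were plated overnight and exposed to compounds for 5 hr at 37 C. Reporter activity was read as FRET substrate fluorescence after 2 hr at room temperature.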

[10] = qHTS assay to identify small molecule agonists of the endoplasmic reticulum stress response signaling pathway - cell viability counter screen (AID 1159517)
How it was run: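 ESRE-bla HeLa cells, 1,500 per well, seeded overnight then treated with compounds for 5 hr at 37 C. After the beta-lactamase read, viability in the same wells is measured by CellTiter-Glo luminescence after 30 min at room temperature.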

[11] = qHTS assay to identify small molecule antagonists of the retinoid-related orphan receptor gamma (ROR-gamma) signaling pathway - cell viability counter screen (AID 1159520; active means well fitted curve in the direction sought with a large enough effect in the repeat runs; an effect the other way counts as inactive or inconclusive; further: nearly all actives have a fitted effect of over 50% in size)
How it was run: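 Tet-on ROR gamma CHO cells were given compounds for 2 hr, then doxycycline hyclate at 1 uM final, and incubated 16 hr at 37 C. Viability was measured as ATP content by CellTiter-Glo luminescence.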

[12] = qHTS assay to identify small molecule agonists of the AP-1 signaling pathway - cell viability counter screen (AID 1159525); further: nearly all actives have a fitted effect of over 55% in size
How it was run: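 AP-1-bla ME-180 cells in Opti-MEM with 0.5% dialyzed FBS, compound exposure 5 h at 37 C in 15-point titration. Viability read in the same wells as ATP content by CellTiter-Glo luminescence, normalised to tetra-n-octylammonium bromide and DMSO controls.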

[13] = qHTS assay to identify small molecule agonists of the AP-1 signaling pathway (AID 1159526)
[14] = molecular target: Vitamin D3 receptor (Homo sapiens) (UniProt P11473); assay: qHTS assay to identify small molecule agonists of the vitamin D receptor (VDR) signaling pathway (AID 743222)
Chain of Vitamin D3 receptor (Homo sapiens) (P11473 whole entry, looked up): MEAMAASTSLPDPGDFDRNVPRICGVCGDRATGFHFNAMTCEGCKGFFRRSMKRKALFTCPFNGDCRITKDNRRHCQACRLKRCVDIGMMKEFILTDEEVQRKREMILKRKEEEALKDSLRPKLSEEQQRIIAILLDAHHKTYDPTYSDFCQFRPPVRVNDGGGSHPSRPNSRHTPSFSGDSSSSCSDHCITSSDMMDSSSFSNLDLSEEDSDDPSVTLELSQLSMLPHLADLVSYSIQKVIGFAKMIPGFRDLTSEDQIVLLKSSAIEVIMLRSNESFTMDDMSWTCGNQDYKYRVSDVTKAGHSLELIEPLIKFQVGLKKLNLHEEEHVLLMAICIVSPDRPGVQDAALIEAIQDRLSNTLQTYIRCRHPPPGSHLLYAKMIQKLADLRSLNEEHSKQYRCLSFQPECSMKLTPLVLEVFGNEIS
How it was run: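 VDR-bla cells were plated 4 h at 37C/5% CO2, then exposed to compounds in DMSO for 16 h. After LiveBLAzer B/G FRET substrate addition and 2 h at room temperature, beta-lactamase reporter fluorescence was read.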

[15] = molecular target: Vitamin D3 receptor (Homo sapiens) (UniProt P11473); assay: qHTS assay to identify small molecule antagonists of the vitamin D receptor (VDR) signaling pathway (AID 743223; active means well fitted inhibition curve with a large enough effect in the signal ratio in the repeat runs, not every such curve was filed as active; the % refers to the signal ratio)
How it was run: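 Quantitative HTS in VDR-bla reporter cells stimulated with 1alpha,25-dihydroxyvitamin D3, 3 nM final. Compound exposure 16 h, 37C, 5% CO2. Read-out: beta-lactamase FRET substrate fluorescence, 2 h RT.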

[16] = molecular target: Nuclear receptor ROR-gamma (Homo sapiens) (UniProt P51449); assay: qHTS assay to identify small molecule antagonists of the retinoid-related orphan receptor gamma (ROR-gamma) signaling pathway (AID 1159521; active means well fitted curve in the direction sought with a large enough effect in the repeat runs; an effect the other way counts as inactive or inconclusive)
How it was run: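 Inducible-expression reporter assay: doxycycline (1 uM final) switched on RORγ in CHO cells bearing a ROR response element-luciferase construct, with test compounds present from 2 h beforehand. Decreased luminescence after 16 h defined antagonist activity.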

[17] = molecular target: Peroxisome proliferator-activated receptor delta (Homo sapiens) (UniProt Q03181); assay: qHTS assay to identify small molecule antagonists of the peroxisome proliferator-activated receptor delta (PPARd) signaling pathway (AID 743215; active means well fitted inhibition curve with a large enough effect in the signal ratio in the repeat runs, not every such curve was filed as active; the % refers to the signal ratio; further: series mostly up to about 62 µM)
How it was run: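 PPARd UAS-bla HEK293H cells were pre-incubated 5 h at 37 C, then given test compounds in DMSO plus agonist L165041 (300 nM final). After 17 h at 37 C, beta-lactamase FRET substrate was added; fluorescence read after 2 h at room temperature.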

[18] = molecular target: Bile acid receptor (Homo sapiens) (UniProt Q96RI1); assay: qHTS assay to identify small molecule antagonists of the farnesoid-X-receptor (FXR) signaling pathway (AID 743217; active means well fitted inhibition curve with a large enough effect in the signal ratio in the repeat runs, not every such curve was filed as active; the % refers to the signal ratio)
Chain of Bile acid receptor (Homo sapiens) (Q96RI1 whole entry, looked up): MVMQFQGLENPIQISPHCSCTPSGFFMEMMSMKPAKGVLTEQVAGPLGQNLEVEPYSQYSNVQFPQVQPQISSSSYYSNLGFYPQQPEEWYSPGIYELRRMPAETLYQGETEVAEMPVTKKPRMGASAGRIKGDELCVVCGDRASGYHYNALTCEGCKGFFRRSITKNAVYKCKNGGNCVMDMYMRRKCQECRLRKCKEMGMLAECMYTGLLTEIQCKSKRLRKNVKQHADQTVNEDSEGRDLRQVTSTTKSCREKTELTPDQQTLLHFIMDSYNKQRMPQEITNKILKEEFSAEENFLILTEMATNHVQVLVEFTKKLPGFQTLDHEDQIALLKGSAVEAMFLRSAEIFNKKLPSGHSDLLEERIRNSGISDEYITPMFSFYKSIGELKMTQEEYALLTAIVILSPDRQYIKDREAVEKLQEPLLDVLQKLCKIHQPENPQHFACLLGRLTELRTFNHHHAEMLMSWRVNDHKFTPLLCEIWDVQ
How it was run: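 FXR-UAS-bla HEK 293T cells pre-incubated 5 h at 37 °C, then exposed to compounds with chenodeoxycholic acid (50 uM final) for 16 h at 37 °C. Beta-lactamase reporter read by LiveBLAzer B/G FRET substrate fluorescence after 2 h at room temperature.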

[19] = molecular target: Bile acid receptor (Homo sapiens) (UniProt Q96RI1); assay: qHTS assay to identify small molecule agonists of the farnesoid-X-receptor (FXR) signaling pathway (AID 743220; active means well fitted activation curve with a large enough effect in the signal ratio in the repeat runs, not every such curve was filed as active; the % refers to the signal ratio)
How it was run: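 Beta-lactamase reporter under UAS control in GeneBLAzer FXR HEK 293T cells (5000/well) measured with LiveBLAzer FRET substrate after 2 h at room temperature. Compound exposure lasted 16 h at 37C.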

[20] = molecular target: Retinoic acid receptor RXR-alpha (Homo sapiens) (UniProt P19793); assay: qHTS assay to identify small molecule agonists of the RXR signaling pathway (AID 1159527); further: nearly all actives have a fitted effect of over 35% in size
Chain of Retinoic acid receptor RXR-alpha (Homo sapiens) (P19793 whole entry, looked up): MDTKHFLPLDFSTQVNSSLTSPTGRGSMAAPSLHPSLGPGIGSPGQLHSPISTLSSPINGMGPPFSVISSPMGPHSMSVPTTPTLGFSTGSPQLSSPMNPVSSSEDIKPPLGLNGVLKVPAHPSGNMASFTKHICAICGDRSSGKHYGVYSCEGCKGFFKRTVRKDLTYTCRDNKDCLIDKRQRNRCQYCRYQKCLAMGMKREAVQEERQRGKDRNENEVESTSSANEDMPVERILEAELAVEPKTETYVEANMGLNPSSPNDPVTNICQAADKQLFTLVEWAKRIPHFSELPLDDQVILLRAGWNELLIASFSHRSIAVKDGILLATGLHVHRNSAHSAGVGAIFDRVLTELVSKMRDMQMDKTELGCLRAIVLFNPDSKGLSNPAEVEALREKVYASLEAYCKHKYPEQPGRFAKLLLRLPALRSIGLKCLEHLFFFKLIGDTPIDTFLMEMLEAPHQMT
How it was run: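 Compounds in DMSO were added to RXR-alpha-UAS-bla HEK 293T cells kept in 2% charcoal-stripped serum, and incubated 16 hr at 37 C with 5% CO2. Reporter signal came from a 2 hr B/G FRET substrate step.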

Measured: Potency

Chain of Peroxisome proliferator-activated receptor delta (Homo sapiens) (Q03181 whole entry, looked up): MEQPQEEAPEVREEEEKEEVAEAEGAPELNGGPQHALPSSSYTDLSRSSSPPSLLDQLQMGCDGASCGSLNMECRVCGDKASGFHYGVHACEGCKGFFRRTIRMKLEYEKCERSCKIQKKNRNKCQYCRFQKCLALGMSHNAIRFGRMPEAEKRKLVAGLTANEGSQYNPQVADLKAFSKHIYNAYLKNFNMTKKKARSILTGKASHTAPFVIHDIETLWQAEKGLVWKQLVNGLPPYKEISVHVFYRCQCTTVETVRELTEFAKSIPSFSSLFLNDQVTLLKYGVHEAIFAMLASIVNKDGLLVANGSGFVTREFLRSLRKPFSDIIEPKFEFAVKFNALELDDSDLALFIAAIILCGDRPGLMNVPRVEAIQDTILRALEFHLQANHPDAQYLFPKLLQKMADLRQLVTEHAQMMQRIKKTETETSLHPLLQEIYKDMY

Cc1cnc(C(=O)NCCc2ccc(S(=O)(=O)NC(=O)NC3CCCCC3)cc2)cn1
inactive: [1] | [2] | [3] | [4] | [5] | [6] | [7] | [8] | [9] | [10] | [11] | [12] | [13]

Fc1ccc(Br)cc1
inactive: [2] | [3] | [14] | [15] | [5] | [7] | [8] | [9] | [10] | [11] | [16] | [12] | [13]

Cc1ccc2oc(=O)ccc2c1
inactive: [1] | [2] | [17] | [18] | [3] | [19] | [14] | [15] | [5] | [6] | [7] | [8] | [9] | [10] | [11] | [12] | [13] | [20]

COc1cc(Cc2cnc(N)nc2N)cc(OC)c1OC
inactive: [1] | [2] | [17] | [3] | [4] | [14] | [15] | [5] | [6] | [7] | [8] | [9] | [10] | [11] | [12] | [13]

Cc1ccc(S(N)(=O)=O)cc1
inactive: [1] | [2] | [3] | [19] | [4] | [14] | [15] | [6] | [7] | [8] | [9] | [10] | [11] | [12] | [13]

C=CCOC(=O)c1ccccc1C(=O)OCC=C
inactive: [2] | [18] | [3] | [19] | [5] | [6] | [7] | [8] | [9] | [10] | [11] | [16] | [12] | [13]

CCCCCCCCCC
inactive: [1] | [2] | [17] | [18] | [3] | [19] | [4] | [14] | [15] | [6] | [7] | [8] | [9] | [10] | [16] | [12] | [13] | [20]

O=C(O)CC(C(=O)O)C(CC(=O)O)C(=O)O (stereo not given)
inactive: [1] | [2] | [17] | [18] | [3] | [19] | [14] | [15] | [5] | [6] | [7] | [8] | [9] | [10] | [11] | [12] | [13] | [20]

C=C(C)C(=O)Nc1ccc(Cl)c(Cl)c1
inactive: [2] | [3] | [4] | [14] | [15] | [5] | [6] | [7] | [8] | [9] | [10] | [11] | [16] | [12] | [13]
